GPT2 inhibitor: inhibitors of human GPT2 alanine aminotransferase. 100,000 compounds, 0.25% hits. Q8TD30. Recombinant GPT2, coupled pyruvate oxidase/HRP Amplex Red fluorescence. AID 1671188. Potency, µM (highest dose often 57.7 µM), usual class: inhibitors; further: nearly all actives have a fitted effect of over 60% in size
Target sequence (Q8TD30 whole entry, looked up): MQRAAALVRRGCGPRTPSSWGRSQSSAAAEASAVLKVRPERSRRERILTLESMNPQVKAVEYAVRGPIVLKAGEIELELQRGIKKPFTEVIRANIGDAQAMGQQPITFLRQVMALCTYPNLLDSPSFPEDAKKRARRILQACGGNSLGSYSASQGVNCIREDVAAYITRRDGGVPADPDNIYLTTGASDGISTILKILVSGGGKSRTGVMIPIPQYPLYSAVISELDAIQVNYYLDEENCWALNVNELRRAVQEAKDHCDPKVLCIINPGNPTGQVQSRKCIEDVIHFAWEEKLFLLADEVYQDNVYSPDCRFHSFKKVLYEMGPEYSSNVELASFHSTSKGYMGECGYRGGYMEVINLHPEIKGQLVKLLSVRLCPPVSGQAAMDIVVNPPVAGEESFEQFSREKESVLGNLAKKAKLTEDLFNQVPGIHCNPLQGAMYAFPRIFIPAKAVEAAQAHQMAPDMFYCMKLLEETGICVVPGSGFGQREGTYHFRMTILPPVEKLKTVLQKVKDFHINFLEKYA
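Inhibition is scored from Amplex Red fluorescence generated when pyruvate oxidase and HRP act on pyruvate released by GPT2. Reactions contain 10ng/uL enzyme, 250uM a-KG and 2mM L-alanine and run 30 min at room temperature.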
SNCA viab count: cell viability loss counter-screen; HEK-293-SNCA-luc viability, GF-AFC fluorescence, 24 h; Potency, µM (top dose mostly 57.1 µM), hits mostly cytotoxic; 150,000 compounds, 0.12% hits; further: nearly all actives have a fitted effect of over 30% in size
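HEK-293-SNCA-luc cells (1500/well) plated 24 h, then exposed 24 h to a dilution series; GF-AFC added 30 min at 37C, fluorescence 405/540 nm; normalised to medium-only and DMSO wells, Hill fit.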
SNCA expr inh: reduces expression of the alpha-synuclein gene; HEK-293 SNCA-luciferase knock-in, luminescence, 24 h; Potency, µM (highest dose often 57.2 µM), most hits filed as inhibitors; 140,000 compounds, 0.17% hits; AID 1671194; further: nearly all actives have a fitted effect of over 45% in size
A number is an active result; . = inactive; ? = inconclusive; / = no result given; ! = not confirmed by another sample; [ ] = remark or other dose. Compounds with a hit are over-represented: about 0.32% of the library has one in this group of screens. The call rests on the fitted dose curve; in most records, active means well fitted curve in the direction sought with a large enough effect; inconclusive means small, poorly fitted or top-dose-only effect, or another doubt; inactive means no such curve, though single readings can be large; an effect the other way counts as inactive or inconclusive.

SMILES | GPT2 inhibitor | SNCA viab count | SNCA expr inh
CC(C)(C)c1cnc(CSc2cnc(NC(=O)C3CCNCC3)s2)o1 | . | ? | 1.52µM
O=C([C@@H]1C[C@H](c2ccc(F)cc2)N(Cc2ccccc2Cl)C1)N1CC(O)C1 | . | . | ?
O=[S+]([O-])(NC1CCN(Cc2ccc(-c3ccsc3)cc2)C1)c1cccs1 (stereo unspecified) | . | . | ?
Cc1ccc(Nc2ccnc(N3CCCC3C(=O)NC3CCCC3)n2)cc1 (stereo unspecified) | . | .[12.5 µM] | .
Cc1csc(NC(=O)c2cnc3c(c2)N([S+](=O)([O-])c2cccnc2)CCC3)n1 | . | . | .
Cc1ccc(C(=O)N(CCCN)C(c2oc3cc(Cl)ccc3c(=O)c2Cc2ccccc2)C(C)C)cc1 (stereo unspecified) | . | 29.9µM | /
O=C1N(C2CCN(S(=O)(=O)c3cccnc3)CC2)C(c2ccccc2)C12CCCC2 (stereo unspecified) | . | . | .
CCc1ccc(OCCSc2nc3ccccc3n2CC(=O)N2CCCCC2)cc1 | / | . | ?
N#Cc1cc([N+](=O)[O-])c2sc(C(N)=O)[n+]([O-])c2c1 | 12.6µM | . | .
CCc1cccc(NC(=O)Cn2c(=O)n(Cc3ccccc3)c(=O)c3c(C)c(C(=O)N(C)C)sc32)c1 | / | . | 12.6µM
O=C(Nc1cc(C2CC2)nn1-c1ccccc1)c1cccc(Cl)c1 | . | . | .
CCn1nccc1C(=O)N1CCC2(CC1)c1[nH]c3ccc(OC)cc3c1CCN2C | . | .[12.5 µM] | .
O=C(c1ccc(OCCN2CCCCC2)cc1)c1c(-c2ccc(O)cc2)sc2cc(O)ccc12 | 8.91µM! | ? | .
Nc1ncnc2c1ncn2[C@@H]1O[C@H](COP(=O)(O)CP(=O)(O)OP(=O)(O)O)[C@@H](O)[C@H]1O | . | . | .
Cc1ccccc1CN1Cc2nc(Nc3ccccc3)ccc2OCC1=O | . | ? | .
CC(C)(C)c1ccc(-c2cc(C[C@H]3CNCC[C@H]3CC(=O)O)no2)cc1 | . | . | .
c1ccc(-c2ccc(N3CC4(CCNCC4)C3)cc2)cc1 | / | 31.6µM | ?
O=C(NCc1cccs1)c1cc(-c2cccs2)c2cccn2n1 | . | . | .
CN(C)C(=O)COC(=O)c1cc(-c2ccc(C3CCNCC3)cc2)c2ccc(-c3ccc(C(F)(F)F)cc3)cc2c1 | . | 29.9µM | /
Cc1cc(O)c2c(c1)C(=O)c1cc(O)cc(O)c1C2=O | . | . | .
CCNc1cc(N2CCC(CCC(=O)NC3CCCC3)CC2)ncn1 | ? | . | 2.24µM
Cc1ccc(-c2cccc(CN3CCCC(NC(=O)Nc4ccccc4F)C3)c2)cc1Cl (stereo unspecified) | . | ? | .
CC(C)CC(NC(=O)OCc1ccccc1)C(=O)NC(CC(C)C)C(=O)NC(CCC(=O)O)C(=O)Nc1ccc2ccccc2c1 (stereo unspecified) | . | . | /
Cc1ccc2nc(SCc3nc(-c4ccc(Cl)cc4)no3)[nH]c2c1 | / | . | 22.4µM
CN(CCc1ccccc1)CCN1CC2(CCN(c3ncccc3C#N)CC2)OC1=O | . | . | .
SMILES | GPT2 inhibitor | SNCA viab count | SNCA expr inh
O=c1[nH]sc2cc(Cl)ccc12 | 14.1µM | . | .
Nc1cccc(-c2ccc(N3CCCCC3)nn2)c1 | . | . | 1.78µM
CCN1C(=O)CCN(Cc2cn(C)c3ccc(OC)cc23)CC12CCOCC2 | . | . | ?
CN(C)C(=O)CNC(=O)c1cccc(-c2ccc(C(F)(F)F)cc2)c1 | . | .[12.5 µM] | ?
CCC(=O)c1c(O)cc(O)cc1O | 5.01µM | . | .
Cc1cnc(CC2CCN(S(=O)(=O)c3ccc4c(c3)CCC4)C2)n1Cc1ccccc1 (stereo unspecified) | . | . | ?
COc1ccc(CC(=O)NC2CCCc3c2[nH]c2c(Cl)cccc32)cc1 (stereo unspecified) | . | . | ?
O=C1c2c(O)ccc(O)c2C(=O)c2c(NCCNCCO)ccc(NCCNCCO)c21 | 10µM! | ? | 1.21µM!
CN1CCN(c2ccc(-c3cc4c(ccn4C)c(C(=O)NCc4cnccn4)n3)cc2)CC1 | . | . | .
C[S+](=O)([O-])CCn1ncc2cc(OCc3cccc(-c4ccc(Cl)cc4)c3)ccc21 | ? | . | .
CCN1CCN(c2ccc(-c3cccc(N)c3)nn2)CC1 | . | . | ?
Cc1ccc(Nc2ccnc(N3CCCC(C(=O)N4CCN(c5ncccn5)CC4)C3)n2)cc1 (stereo unspecified) | . | .[12.5 µM] | .
COc1ccc(Nc2ccnc(N3CCC(C(=O)NCC4CC4)CC3)n2)cc1 | . | .[12.5 µM] | .
O=C(CC[C@H]1NC(=O)c2ccccc2NC1=O)NCCc1ccc(O)cc1 | . | . | .
O=C(Cc1c[nH]c2ccccc12)N1CCC(c2nc(CCOCC3CCCC3)no2)C1 (stereo unspecified) | . | .[12.5 µM] | 20µM
CN1N=C(N)c2cn([C@@H]3O[C@H](COP(=O)(O)O)[C@@H](O)[C@@H]3O)c3ncnc1c23 | 13.7µM | ? | ?
COc1ccc(-c2noc(CSc3nc4ccccc4[nH]3)n2)cc1 | / | ? | .
O=C(Cc1c[nH]c2ccccc12)N1CCC(c2noc(C3CC3)n2)C1 (stereo unspecified) | . | . | .
CCN(CC)C(=O)c1sc2c(c1C)c(=O)n(Cc1ccccc1)c(=O)n2CC(=O)Nc1ccc(OC)cc1 | / | . | .
COc1cc(-c2nc(-c3c(C)noc3C)cc3c2cc(C)n3CCN(C)C)ccn1 | . | . | .
CCCCOc1ccc(C(=O)CCN2CCCCC2)cc1 | . | . | .
O=C1COc2ccc(Nc3ccc(Cl)cc3)nc2CN1Cc1nc2ccccc2s1 | . | 31.6µM | ?
O=C(NC1CC1)c1cc(-c2cccc(C(F)(F)F)c2)c2cccn2n1 | . | . | ?
O=C1CC2(CCN(C(=O)C3CCCN(C(=O)c4ccc(C(F)(F)F)cc4)C3)CC2)Oc2ccccc2N1 (stereo unspecified) | . | . | ?
CCC[C@@H](C=O)NC(=O)[C@H](CC(C)C)NC(=O)[C@H](CC(C)C)NC(=O)OCc1ccccc1 | . | ? | 1.92µM
SMILES | GPT2 inhibitor | SNCA viab count | SNCA expr inh
CCNc1cc(N2CCC(CCC(=O)NCCN3CCCCCC3)CC2)ncn1 | ? | . | ?
CCCNc1cc(N2CCC(CCC(=O)NCCN3CCCCCC3)CC2)ncn1 | . | . | ?
C[N+](C)([O-])CCNc1ccc(NCC[N+](C)(C)[O-])c2c1C(=O)c1c(O)ccc(O)c1C2=O | . | . | .
NC(=O)c1ccc(I)c([N+](=O)[O-])c1 | . | . | .
O=C(CCC1CCN(c2cc(NC3CC3)ncn2)CC1)NCC1CC1 | . | . | 1.41µM
COc1ccc(CN2CCCC(c3cc(=O)[nH]c(C)n3)C2)c(OC)c1C (stereo unspecified) | . | . | .
O=C(Nc1ccc(Cl)cc1)N1CCc2nc(C3CC3)nc(-c3ccc(Cl)cc3)c2C1 | . | . | ?
c1ccc(-c2ccc(N3CC[C@@]4(CCCNC4)C3)cc2)cc1 | / | . | .
Cc1ccc(C(=O)N(CCCN)[C@@H](c2oc3cc(Cl)ccc3c(=O)c2Cc2ccccc2)C(C)C)cc1 | . | ? | ?
O=C1c2ccccc2C(=O)c2c(NCCc3ccc(O)cc3)ccc(NCCc3ccc(O)cc3)c21 | . | 28.2µM | ?
Cc1ccc(OCCSc2nc3ccccc3n2CC(=O)N2CCCCC2)c(C)c1 | / | 14.1µM | .
COc1cccc(-c2cn3cc(C(=O)NC4CCCCC4)nc3s2)c1 | ? | . | .

Assay outcomes from PubChem.
